Screening results as filed in PubChem.
Tau fibril FP: qHTS for Inhibitors of Tau Fibril Formation, Fluorescence Polarization. K18 P301L tau heparin fibrillization, Alexa594 FP, 6 h. Potency, µM (series often up to 57.7 µM), hits mostly inhibitors. 280,000 tested, 0.39% active. AID 1468, 2008; also: nearly all actives have a fitted effect of over 55% in size
Target sequence (P10636 561-689 P618L limits assumed): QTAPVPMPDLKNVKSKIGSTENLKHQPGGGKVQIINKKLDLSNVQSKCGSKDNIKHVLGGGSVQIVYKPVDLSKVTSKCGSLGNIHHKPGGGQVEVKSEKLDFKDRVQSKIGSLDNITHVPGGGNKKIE
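Heparin (20 uM) drove fibril formation of recombinant tau K18 P301L, 15 uM unlabeled with 0.24 uM Alexa 594 label, for 6 hr at 37 C in 100 mM sodium acetate pH 7. Fluorescence polarization (555/632 nm) read 1 hr after 30 uM ThT.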
FBPA coupling cs: qHTS Assay for Inhibitors of Fructose-1,6-bisphosphate Aldolase from Giardia Lamblia: Coupling assay counterscreen | coupling enzyme system counterscreen, AmpLite Red fluorescence | 290,000 tested, 0.67% active | activity change, negative = inhibition, % at 58.2 µM, hits read low; in the data active = activity change below about -30%
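Activity here indicates interference with the coupling reaction, not aldolase inhibition. Compounds at 57.5 uM final met coupling enzymes for 10 min at RT; substrate and AmpLite Red detection followed, with a 525/598 nm fluorescence read after 20 min.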
Tau fluor cs: Counterscreen qHTS for Inhibitors of Tau Fibril Formation, Fluorescence Polarization; tau K18 P301L Alexa594 fluorescence, heparin fibrillization; Potency, µM (highest dose often 57.7 µM); 280,000 tested, 0.93% active; AID 1463, 2008; also: nearly all actives have a fitted effect of over 55% in size
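Human tau K18 P301L (15 uM unlabeled, 0.24 uM Alexa 594-labeled) in 100 mM sodium acetate pH 7 with 20 uM heparin, 6 hr at 37 C. ThT 30 uM added, 1 hr ambient; Alexa 594 FP and total fluorescence read at 555/632 nm.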
Sfp PPTase inh: qHTS Assay for Inhibitors of Bacillus subtilis Sfp phosphopantetheinyl transferase (PPTase); 310,000 tested, 3.5% active; AID 1490, 2009; 4'-phosphopantetheinyl transferase ffp (Bacillus subtilis), Q9F4F7; Biochemical Sfp PPTase activity, qHTS; Potency, µM, hits mostly inhibitors;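 also: the enzyme is Sfp with the accession as filed and its product quenches rhodamine fluorescence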
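With Hepes-Na pH 7.6 buffer containing 10 mM MgCl2, Sfp (15 nM) modified BHQ-2-YbbR (12.5 uM) using rhodamine-CoA (5 uM). Two reads 30 minutes apart at 525/598 nm yielded each well's rate.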
JMJD2E inh: qHTS Assay for Inhibitors of Human Jumonji Domain Containing 2E (JMJD2E) | Lysine-specific demethylase 4E (Homo sapiens), B2RXH2 | JMJD2E catalytic domain, FDH-coupled NADH fluorescence (FDH is formaldehyde dehydrogenase) | Potency, µM (series often up to 57.1 µM), hits mostly inhibitors | 230,000 tested, 1.6% active | AID 2147, 2009; active = well fitted inhibition curve with a large enough effect, not every such curve was filed as active; inconclusive = small, poorly fitted or top-dose-only effect, or another doubt; inactive = no such curve, though single readings can be large or run the other way; also: nearly all actives have a fitted effect of over 50% in size
Target sequence (B2RXH2 1-337 limits assumed): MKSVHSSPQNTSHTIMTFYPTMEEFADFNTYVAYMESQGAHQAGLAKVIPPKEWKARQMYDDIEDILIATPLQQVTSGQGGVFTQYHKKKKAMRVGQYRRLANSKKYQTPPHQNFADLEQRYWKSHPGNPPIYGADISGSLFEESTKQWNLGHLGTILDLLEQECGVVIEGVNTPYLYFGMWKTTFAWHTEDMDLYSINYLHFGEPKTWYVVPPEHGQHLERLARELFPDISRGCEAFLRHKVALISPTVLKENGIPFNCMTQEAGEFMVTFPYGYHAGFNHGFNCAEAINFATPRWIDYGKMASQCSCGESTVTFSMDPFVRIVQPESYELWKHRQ
Tau fibril ThT: qHTS for Inhibitors of Tau Fibril Formation, Thioflavin T Binding. recombinant tau K18 P301L (four-repeat tau fragment), heparin-induced fibrillization, ThT fluorescence. AID 1460, 2008. Microtubule-associated protein tau (Homo sapiens), P10636. Potency, µM (highest dose often 57.4 µM), hits mostly inhibitors. 270,000 tested, 2.1% active; also: nearly all actives have a fitted effect of over 55% in size
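Heparin-induced fibrillization of the P301L-mutant K18 repeat-domain fragment of human tau was followed by ThT binding in quantitative high-throughput format.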
Hits are given with their value; . = inactive; ? = inconclusive; / = no result given; ! = not confirmed by another sample; [ ] = dose if it differs, or a comment. The list is not random: actives were taken first. Their share in the collection is about 5.3%. Unless noted, calls follow the shape of the dose curve; as a rule, active = well fitted curve in the direction sought with a large enough effect; inconclusive = small, poorly fitted or top-dose-only effect, or another doubt; inactive = no such curve, though single readings can be large; an effect the other way counts as inactive or inconclusive.

SMILES | Tau fibril FP | FBPA coupling cs | Tau fluor cs | Sfp PPTase inh | JMJD2E inh | Tau fibril ThT
CCOC(=O)c1[nH]c2ccccc2c1NC(=O)c1ccccc1OCC | . | / | 14µM[quencher] | / | / | ?
COc1ccc(CN2CCN(C(=O)c3cc(OC)c(OC)c(OC)c3)CC2)cc1OC | . | . | . | . | ? | .
N#C/C(=N\Nc1cccc([N+](=O)[O-])c1)C(=O)c1ccc(Br)cc1 | . | . | ? | . | . | 10µM
Nc1c(C(=O)NCc2ccco2)c2nc3ccccc3nc2n1CCc1ccccc1 | . | -34 | ? | 50µM | ? | ?
Cc1c2cnn(CC(=O)N3CCN(c4ccccc4)CC3)c(=O)c2c(C)n1Cc1ccc(F)cc1 | . | / | . | / | / | .
Oc1c(Br)cc(Cl)cc1C=Nc1ccc(N2CCOCC2)cc1 | . | . | . | . | . | 16µM
NC1(C(=O)O)CCCC1 | . | . | . | . | . | .
O=c1[nH]c2cc3c(cc2cc1CN(Cc1cccnc1)C(=S)NCc1ccco1)OCCO3 | . | . | . | 5µM | . | .
COc1cc(C(=O)NC(=S)Nc2ccc3c(c2)OCO3)cc(OC)c1OC | . | . | . | . | . | .
[O-]/[N+](=C/c1ccc(F)cc1)c1ccc(Cl)cc1 | ? | . | . | 40µM | . | 32µM
CC(C)(C)OC(=O)NCCCCC1=CC2=CC(=O)C(C)(OC(=O)CCc3ccccc3)C(=O)C2=CO1 (stereo not given) | . | . | . | . | . | .
CC1CCN(CCOCCOc2ccc(Cl)cc2Br)CC1 | . | . | . | 56.2µM | . | .
COCCNC(=O)COc1ccc(OCCNC[C@H](O)COc2ccccc2)cc1 | . | / | . | . | / | .
CC(=O)Nc1ccn(C2OC(C(COC(C)=O)NC(=O)C(Cc3ccccc3)NC(=O)OC(C)(C)C)C(OC(C)=O)C2OC(C)=O)c(=O)n1 (stereo not given) | / | . | / | . | / | /
O=C1C(=O)N(CNc2ccccn2)c2ccccc21 | . | / | . | . | . | .
Cc1cc(C(C)(C)C)nc2[nH]n(-c3ccccc3)c(=O)c12 | . | . | . | . | . | .
Cc1cccn2c(=O)c3cc(S(=O)(=O)c4ccc(F)cc4)c(=N)n(Cc4ccco4)c3nc12 | . | . | . | . | ? | .
NS(=O)(=O)c1ccc(NCc2c(F)cccc2Cl)cc1 | . | . | . | . | . | .
Cc1cccc2cc(C(c3nnnn3CC3CCCO3)N3CCc4ccccc4C3)c(=O)[nH]c12 (stereo not given) | . | -44 | . | 20µM | ? | ?
COCCn1c(=O)c(-c2ccc(OC)cc2)nc2cnc(Nc3cccc(OC)c3)nc21 | / | . | / | . | / | /
COc1ccc(C(=O)N2CCC3(CC2)CN(c2ccccn2)C3)cc1 | / | . | / | . | / | /
O=C(Cn1ncc2c([nH]c3ccccc32)c1=O)N1CCc2ccccc2C1 | / | . | / | . | / | /
COc1ccccc1N1CCN(C(=O)C2CCN(S(=O)(=O)c3cccs3)CC2)CC1 | . | / | . | / | / | .
CCN(CC)c1ccc(C(=O)Nc2ccccc2)cc1[N+](=O)[O-] | . | . | ? | . | . | 16µM
Nc1nc(CSCc2ccccc2)nc(N2CCOCC2)n1 | . | . | . | 28µM | . | .
SMILES | Tau fibril FP | FBPA coupling cs | Tau fluor cs | Sfp PPTase inh | JMJD2E inh | Tau fibril ThT
O=C(/C=C/c1ccc(O)c(O)c1)OC(Cc1ccc(O)c(O)c1)C(=O)O (stereo not given) | . | . | ? | 79µM! | 4µM | .
CCCCC(=O)Nc1cc(C)c(O)c(-c2nc3ncccc3o2)c1 | . | / | . | / | / | .
Nc1ccc2nc(-c3ccccc3)sc2c1 | . | . | . | . | ? | ?
Oc1ccc2ccccc2c1C=Nc1ccc(N2CCOCC2)cc1 | . | . | ? | . | ? | 5µM
CSCC[C@H](NC(=O)[C@H](Cc1c[nH]c2ccccc12)NC(=O)CCNC(=O)OC(C)(C)C)C(=O)N[C@@H](CC(=O)O)C(=O)N[C@@H](Cc1ccccc1)C(N)=O | / | . | / | . | / | /
CCOc1ccc(CNC(=O)CCS(=O)(=O)c2cc3c4c(c2)CCN4C(=O)CC3)cc1OC | . | / | . | / | / | ?
N#CC1=C(N)NC(SCc2ccc(F)cc2)=C(C#N)C12CCCCC2 | ? | . | 18µM[quencher] | . | . | .
CCOC(=O)CCCCC(=O)c1[nH]c(=O)[nH]c1Cn1ccnc1 | . | . | . | 79µM | . | .
COc1cc(C)c(Cl)cc1S(=O)(=O)NCCc1c(C)[nH]c2ccccc12 | . | / | ? | / | / | .
O=C(O)CCc1ccc(-c2ccccc2)n1-c1ccc(C(=O)O)cc1 | . | . | . | . | / | .
O=c1c(=O)n(O)c2ccccc2n1O | . | . | . | 79µM | ? | .
Cc1ccn2cc(-c3ccc(O)c(O)c3)nc2c1 | / | . | / | 50.1µM | / | /
Cc1nc2c(-c3ccc(F)cc3)c(C)nn2c(C)c1CCC(=O)Nc1ccccc1 | . | . | . | . | ? | .
CC[C@H](C)[C@H](NC(=O)CNC(=O)[C@H](C)NC(=O)[C@H](C)N)C(=O)NCC(=O)N[C@H](C(=O)N[C@@H](CC(C)C)C(=O)N[C@H](C(=O)N[C@H](C(=O)O)C(C)C)[C@@H](C)O)[C@@H](C)CC | / | . | / | . | / | /
CCCc1cc(-c2n[nH]c(C)c2-c2ccc(C(=O)OCC)o2)c(O)cc1O | ? | -34 | 14µM[quencher] | . | ? | .
O=C(CSc1nc2ccccc2c(=O)n1Cc1ccco1)c1ccc(F)cc1 | . | . | . | 31.6µM | . | .
CCOC(=O)c1ccc(-n2c(CCC(=O)O)ccc2-c2cccs2)cc1 | . | . | . | 25µM | ? | ?
CCS(=O)(=O)c1ncc(Cl)c(C(=O)N2CCN(c3cccc(Cl)c3)CC2)n1 | . | / | . | / | / | ?
S=C(Nc1cc(Cl)ccc1Cl)Nn1cnnc1 | . | . | . | 18µM | . | /
